In the library only some 7.3% were active in any assay of this set; here they are far more common.
ELG1 genotox – qHTS screen for small molecules that induce genotoxicity in human embryonic kidney (HEK293T) cells expressing luciferase-tagged ELG1 | HEK293T ELG1-luciferase reporter, luminescence, 16 h | 1.3% of 330,000 active | AID 504466, 2011 | Potency, µM (series often up to 46 µM), for inactives: at the highest dose activity change, positive = activation, usual class: activators; further: % of control where 0% means no effect; nearly all actives have a fitted effect of over 60% in size
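Luminescence read-out: rising ELG1-luciferase signal, reflecting elevated ELG1 protein under genetic stress, flags genotoxic compounds. Cells were treated for 16 hr at 37 °C before ONE-Glo detection.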
FLuc modulator – qHTS profiling assay for firefly luciferase inhibitor/activator using purifed enzyme and Km concentrations of substrates (counterscreen for miR-21 project). Luciferin 4-monooxygenase (Photinus pyralis), P08659. purified FLuc, Km substrates, luminescence inhibition. Potency, µM (doses to about 57.5 µM), for the others: top-dose activity change, negative = inhibition, usual class: inhibitors. 6.9% of 360,000 active;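 further: plate controls were vehicle for no effect and reference inhibitor for full effect; nearly all actives have a fitted effect of over 55% in size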
Target sequence (P08659 whole entry, looked up): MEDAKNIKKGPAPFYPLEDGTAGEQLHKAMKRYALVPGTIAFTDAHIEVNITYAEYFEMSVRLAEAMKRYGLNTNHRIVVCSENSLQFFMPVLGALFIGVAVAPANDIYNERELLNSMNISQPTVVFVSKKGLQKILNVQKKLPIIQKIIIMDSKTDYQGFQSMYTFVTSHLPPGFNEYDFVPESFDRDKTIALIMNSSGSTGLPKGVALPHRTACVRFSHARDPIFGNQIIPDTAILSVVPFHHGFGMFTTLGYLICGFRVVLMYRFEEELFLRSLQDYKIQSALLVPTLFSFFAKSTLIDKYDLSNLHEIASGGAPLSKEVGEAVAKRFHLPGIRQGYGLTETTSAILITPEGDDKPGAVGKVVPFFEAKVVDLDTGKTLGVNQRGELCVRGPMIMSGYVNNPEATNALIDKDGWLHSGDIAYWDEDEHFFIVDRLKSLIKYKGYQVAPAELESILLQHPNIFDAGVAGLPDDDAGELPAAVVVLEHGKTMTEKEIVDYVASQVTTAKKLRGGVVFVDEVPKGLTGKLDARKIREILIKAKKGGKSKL
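Biochemical qHTS of compounds, final roughly 60 µM downward over six points, against 10 nM purified firefly luciferase using Km concentrations of substrates (10 uM D-luciferin, 10 uM ATP) in Tris acetate pH 7.5 buffer; luminescence output.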
Rab9 promoter act – qHTS Assay for Rab9 Promoter Activators. Huh7 Rab9 promoter-luciferase reporter, luminescence, 24 h. Potency, µM (series often up to 9.22 µM), inactives show top-dose activation, negative = inhibition, actives largely listed as activators. 2.8% of 320,000 active. AID 485297, 2010; further: % of control where 0% means no effect; nearly all actives have a fitted effect of over 60% in size
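Steps: seed 1500 Huh7 Rab9-luc cells per well, rest 2 h at 37 °C; add compound in DMSO; incubate 24 h; add luciferase reagent, 10 min ambient; read luminescence.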
NPC1 prom act – qHTS Assay for NPC1 Promoter Activators; Potency, µM (series often up to 9.22 µM), for the others: top-dose activation, usual class: activators; Huh7 NPC1 promoter luciferase reporter, 24 h; 2.4% of 320,000 active; further: % of control where 0% means no effect; nearly all actives have a fitted effect of over 60% in size
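Cells: Huh7 expressing luciferase under the NPC1 promoter, 1500/well. Seeded 2 h, compound added, incubated 24 h at 37 °C. Luciferase reagent, 10 min ambient, then luminescence.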
SMN2 splice up – qHTS Assay for Enhancers of SMN2 Splice Variant Expression. HEK293 SMN2-luciferase splicing reporter, luminescence, 30-36 h. Potency, µM (top dose mostly 46.1 µM), for inactives: top-dose activity change, positive = activation, usual class: activators. 2.8% of 210,000 active. AID 1458, 2008; further: % of control where 0% means no effect; nearly all actives have a fitted effect of over 55% in size
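qHTS luciferase splicing reporter: luminescence rises when SMN2 exon 7 is included in transfected HEK293 cells. Compound exposure lasted 30-36 h at 37C, with 4.5 mM final sodium butyrate as control, followed by a ONE-Glo read.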
uPA surface inh – qHTS for Inhibitors of Cell Surface uPA Generation; Potency, µM (series often up to 38.3 µM), inactives show at the highest dose activity change, negative = inhibition, usual class: inhibitors; 0.31% of 330,000 active; cell surface uPA generation assay, qHTS; AID 540303, 2011; active means well fitted inhibition curve with a large enough effect; inconclusive means small, poorly fitted or top-dose-only effect; inactive means no such curve, though single readings can be large or run the other way; tested in mouse RAW 264.7 cells; further: on the % scale 0 is the no-effect control and ±100 the full control effect; nearly all actives have a fitted effect of over 55% in size
Numbers without * were called inactive; ? = inconclusive; . = no result given; [ ] = remark or other dose. Unless noted, the call rests on the fitted dose curve; in most records, active means well fitted curve in the direction sought with a large enough effect; inconclusive means small, poorly fitted or top-dose-only effect, or another doubt; inactive means no such curve, though single readings can be large; an effect the other way counts as inactive or inconclusive. Potency means the concentration at half of the fitted maximal effect.

SMILES	ELG1 genotox	FLuc modulator	Rab9 promoter act	NPC1 prom act	SMN2 splice up	uPA surface inh
CCOc1ccccc1Nc1nc(-c2sc(NC(=O)c3ccccc3)nc2C)cs1	-5%	?	-2%	-4%	-10%	.
CCOc1ccc(CNC(=O)c2cc3ccccn3n2)cc1OC	.	-11%	.	.	.	.
COc1ccccc1NC(=O)c1ccccc1NC(=O)c1ccccc1C(=O)O	0%	2%	-5%	-2%	.	15%
O=C(CSc1nnc(-c2ccccc2Cl)o1)N1CCCc2ccccc21	.	24µM*	.	.	1%	.
Brc1ccccc1-c1nc2c3ccccc3ncn2n1	13%	?	3.2µM*	?	.	-17%
Cc1ccc2nc(NC(=O)c3ccc(Cl)s3)sc2c1	4.6µM*	1.7µM*	0.56µM*	1µM*	13µM*	-6%
COc1ccc(Cc2nnc(NC(=O)c3ccc(OC)c(OC)c3)s2)cc1	0%	0%	-2%	-9%	.	-13%
CSCCC(NC(=O)c1ccc(Cl)cc1)C(=O)OCC(=O)N1CCCC1=O (centres undefined)	-1%	?	-4%	-4%	.	-3%
CC(C)c1ccc(C(=O)N/N=C/c2cccc(Cl)c2Cl)cc1	0%	8.5µM*	?	?	5%	2%
O=C(CCc1nnc(-c2ccc3c(c2)OCO3)o1)N1CCC(c2ccc(F)cc2)C1 (centres undefined)	?	19µM*	?	14%	.	-1%
CC(C)c1ccc(NC(=O)C(Cc2ccccc2)NS(=O)(=O)c2ccc3c(c2)CCC(=O)N3)cc1 (centres undefined)	.	5%	.	.	0%	.
COc1ccccc1C(=O)Nc1ccc(OCC(=O)N2CCCCC2C)cc1 (centres undefined)	1%	12µM*	0%	-5%	.	-1%
CCOc1ccc(C2C(C(=O)Nc3ccccc3)=C(C)Nc3nc(-c4ccccc4)nn32)cc1OC (centres undefined)	.	-6%	.	.	-14%	.
O=C(Nc1ccc(F)cc1)C1CCCO1 (centres undefined)	0%	-11%	-15%	-4%	0%	0%
O=C(c1cc(COc2ccc3c(c2)CCCC3)on1)N1CCCC1	18µM*	11µM*	4µM*	2.8µM*	.	.
O=c1cnc2cnc(N3CCOCC3)nc2n1C[C@H]1CCCO1	.	.	.	.	-6%	.
Cc1ccc(C(=O)Nc2ccc(Nc3ccccc3)cc2)cc1C	.	.	.	.	.	-5%
CCOC(=O)c1sc(NC(=O)c2cccs2)cc1C	2.1µM*	1.2µM*	1.8µM*	1.4µM*	14µM*	-10%
CCOC(=O)CSc1nc2sc3c(c2c(=O)n1-c1ccc(OC)cc1)CC(C(C)C)OC3 (centres undefined)	.	-2%	.	.	-10%	.
COc1ccc2c(c1)C(=O)[C@H](OC(=O)NS(=O)(=O)c1ccc(C)cc1)[C@@H](c1ccc(OC)c(Br)c1)O2	.	.	.	.	-7%	.
CN(C)S(=O)(=O)c1cc(C(=O)OCCn2cnc3c2c(=O)n(C)c(=O)n3C)ccc1Cl	-12%	-2%	-2%	-4%	-18%	-3%
CCOc1ccc(NC(=O)CCC(=O)NNC(=O)COc2ccc(C)cc2Br)cc1	?	2.1µM*	?	?	.	-29%
Cc1ccc(-c2cc(-c3ccccc3Cl)[nH]n2)c(O)c1	?	-29%[2.3 µM]	?	?	13µM*	12%
CCCN1C(=O)C2(c3ccccc31)c1c(oc3ccc(F)cc3c1=O)C(=O)N2CCCOC(C)C (centres undefined)	.	-6%	.	.	-7%	.
O=C(COC(=O)c1ccc(O)cc1O)Nc1ccc2ccccc2c1	12%	-15%	4%	1%	.	-4%
SMILES	ELG1 genotox	FLuc modulator	Rab9 promoter act	NPC1 prom act	SMN2 splice up	uPA surface inh
COc1ccc(-c2nc(C)c(CCNC(=O)c3cc(OC)c(OC)c(OC)c3)s2)cc1OC	.	-12%	.	.	.	.
Cc1cccc(N2CCN(CCCNc3ncnc4onc(-c5ccc(F)cc5)c34)CC2C)c1 (centres undefined)	.	-6%	.	.	.	.
Cc1ccc(NC(=O)Nc2ccccc2C(N)=O)cc1	12%	2.7µM*	15%	17%	.	-11%
Nc1ccc2c(=O)[nH][nH]c(=O)c2c1	.	.	.	.	.	1%
Cc1ccc(-c2noc(-c3ccccc3Br)n2)cc1	?	0.67µM*	2.8µM*	0.79µM*	13µM*	-6%
CN(C)c1ccc(C(=O)/C=C/c2ccco2)cc1	?	0.38µM*	2.8µM*	3.2µM*	13µM*	1%
CC(=O)Nc1ccc(S(=O)(=O)NCc2cn3c(C)csc3n2)cc1	1%	-2%	0%	-4%	-57%	-1%
O=C(CC(Nc1ccc(Cl)cc1)C(=O)O)c1ccccc1 (centres undefined)	16µM*	1.7µM*	2.2µM*	2.8µM*	18µM*	-10%
Cc1nc(CCNC(=O)c2cccs2)cs1	5%	-17%	-1%	-1%	12%	7%
CCSc1nnc(NC(=O)CSc2nc(C)cc(C)n2)s1	1%	14%	-4%	2%	0%	-8%
COc1ccc(C(C)=O)cc1COC(=O)C1CC(=O)N(Cc2ccccc2)C1 (centres undefined)	10%	5%	8%	-2%	.	3%
O=C(NCc1ccncc1)Nc1ccc2c(c1)OCO2	7%	?	?	-1%	.	5%
CNc1nn(-c2cccc(Cl)c2)nc1N	11µM*	24µM*	?	?	?	-6%
CC1CCN(c2oc(-c3ccccc3Cl)nc2C#N)CC1	?	11µM*	?	?	.	0%
COc1ccc(/C=C(\C#N)c2nc3ccccc3n2C)c(OC)c1	.	24µM*	.	.	24%	.
C(=N\Nc1nc2ccccc2[nH]1)/c1ccccc1	?	11µM*	?	?	13µM*	-7%
O=c1[nH]c(S)nc2sc3c(c12)CCCC3	1%	?	-3%	0%	5%	-17%
Cc1cc(NC(=O)COc2ccccc2)ccc1Cl	?	27µM*	28%	?	.	15%
Cc1ccc(Cc2cnc(NC(=O)C3CCCO3)s2)cc1 (centres undefined)	?	3µM*	1.3µM*	1.1µM*	14µM*	-1%
COc1ccc(NC(=O)Cc2noc3ccc(C)cc23)cc1Cl	.	-4%	.	.	.	.
C[n+]1cccc(C(=O)N/N=C/c2ccc3c(c2)OCO3)c1	2%	3%	0%	-3%	.	-5%

High-throughput results (PubChem)
